Data on 96 compounds can be found in PubChem BioAssay AID1285 (Columbia University Molecular Screening Center, 2008).

Among all 190,000 compounds or so, about 1,600 (0.84%) were called active.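 How the source made its calls: active means inhibition above a set limit, derived from the sample mean plus 3 SD (cut at about 45% in these data); inconclusive means one replicate passes the limit while the other fails; inactive means the rest.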 The full list was thinned out, with actives kept by preference.

This test can be described thus: inhibitors of APP translation via 5'UTR reporter, primary screen, APP 5'UTR luciferase, SH-SY5Y cells (AID 1285). As to conditions: SH-SY5Y APP 5'UTR-luciferase reporter, luminescence; at 2 µM; hits give high values.
`CCN(CC)c1ccc(NC(=O)c2ccc(Cl)nc2)cc1`: the inhibition is 66.1% (active).

On to `O=C(NC(=S)Nc1ccc2oc(=O)ccc2c1)c1ccc(-c2cccc(Cl)c2Cl)o1`, for which the inhibition is 2.2% (inactive).

Take `CCCOc1ccccc1C1CC(=O)Nc2cc3c(cc21)OCO3` (stereo unspecified): the inhibition was 92.3% (active).

As to `CC(Sc1nnnn1C)C(=O)NC(=O)NC1CCCCC1` (stereo unspecified), the inhibition is -31% (inactive).

`Cc1cc(Oc2ccc(Cl)cc2)nc(SCC(=O)c2ccccc2)n1`: the inhibition was -11.5% (inactive).

Turning to `O=C(NCc1ccco1)C(=O)c1cn(CC(=O)N2CCCCCC2)c2ccccc12`, the inhibition is -1.5% (inactive).

For `CCn1c(CNC(=O)c2ccco2)nnc1SCC(=O)Nc1cccc(F)c1`, the inhibition was -10% (inactive).

As for `Cc1cc(C)n(CC(O)CN(c2ccccc2)S(=O)(=O)c2ccc3ccccc3c2)n1` (stereo unspecified), the inhibition is 1.9% (inactive).

On to `O=C(NNC(=S)Nc1ccccc1)c1cccc(S(=O)(=O)N2CCOCC2)c1`, for which the inhibition is -32.5% (inactive).

On to `CCN(C(=O)CSc1nc2ccccc2n1CC)C1CCS(=O)(=O)C1` (stereo unspecified), for which the inhibition is -8% (inactive).

In the case of `S=c1[nH]nc(-c2cccnc2)n1/N=C/C(Cl)=C\c1ccccc1`, the inhibition is -36.5% (inactive).

As for `Cc1c(Cl)c([N+](=O)[O-])nn1CCCC(=O)Nc1cc(Cl)ccc1Cl`, the inhibition is -6.1% (inactive).

On to `Cc1ccc2c(c1)C(O)(CC(=O)c1cccc(-n3cccc3)c1)C(=O)N2` (stereo unspecified), for which the inhibition is -4.6% (inactive).

As to `Cc1nc2ccc(C(=O)O)cc2[nH]1`, the inhibition was 4.6% (inactive).

As for `COc1cccc(/C=N/NC(=O)c2[nH]nc3c2CCc2ccccc2-3)c1O`, the inhibition is 79.7% (active).

On to `C/C(=N\NC(=O)Cc1ccc(F)cc1)c1ccc(F)cc1`, for which the inhibition was 10.7% (inactive).

For `COc1cccc(-c2nn(-c3ccccc3)cc2/C=C(\C#N)C(=O)NCCCn2ccnc2)c1`, the inhibition was 14.7% (inactive).

`NS(=O)(=O)c1ccc(NC(=O)COC(=O)c2ccc(Cl)nc2)cc1`: the inhibition was -14.1% (inactive).

On to `CC(=O)Nc1ccc(Nc2c3ccccc3nc3ccccc23)cc1`, for which the inhibition was 92.3% (active).

On to `O=C(COc1ccccc1F)NC1CC1`, for which the inhibition was -9.1% (inactive).

As to `CC(C)(C)NC(=O)C(=O)NCc1ccncc1`, the inhibition was -1.4% (inactive).

Take `COc1ccc(F)cc1S(=O)(=O)Nc1ccc2c(c1)OCO2`: the inhibition is -19.9% (inactive).

Take `N=C1/C(=C/c2cccn2-c2cccc([N+](=O)[O-])c2)C(=O)N=C2SC=CN12`: the inhibition was 17.8% (inactive).

Regarding `CCOC(=O)c1ccc(N2C(=O)CC(N3CCN(C(=O)c4ccccc4)CC3)C2=O)cc1` (stereo unspecified), the inhibition was -5.3% (inactive).

On to `Cc1nc([N+](=O)[O-])c(NCCCO)n1Cc1ccccc1`, for which the inhibition was 6.3% (inactive).

As for `CC(C)(C)NC(=O)NC(=O)COC(=O)CCC1CCCCC1`, the inhibition is 61.5% (active).

Consider `CCOC(=O)C1=C(C)Nc2nc3ccccc3n2C1c1cccs1` (stereo unspecified), for which the inhibition was 6.6% (inactive).

With `CCOC(=O)c1c(C)[nH]c(C2=NNC(=NC(C)COC)SC2)c1C` (stereo unspecified), the inhibition is -102% (inactive).

`CCn1c(Cc2ccccc2)nnc1SCC(=O)Nc1ccccc1`: the inhibition was -1.3% (inactive).

Consider `CCOC(=O)CSC1=C(C#N)C(c2sccc2C)CC(=O)N1` (stereo unspecified), for which the inhibition is 93.4% (active).

In the case of `CCN(CC)S(=O)(=O)c1ccc(Cl)c(NC(=O)c2ccncc2)c1`, the inhibition was 17.9% (inactive).

For `COc1ccc(Nc2cc(C)nc(-n3nc(C)cc3C)n2)cc1`, the inhibition is 92.8% (active).

With `CCOC(=O)N1CCN(C(=O)COc2ccc(Br)cc2)CC1`, the inhibition is -13.6% (inactive).

Consider `COc1cccc(CNCCc2c[nH]c3ccccc23)c1OCc1ccccc1F`, for which the inhibition is -3.5% (inactive).

On to `O=C(COc1cc(Cl)c(Cl)cc1Cl)NC(=O)NC1CCCC1`, for which the inhibition is 45.2% (active).

As for `COc1ccc(NC(=O)COC(=O)CNC(=O)C2CCCCC2)cc1`, the inhibition was -10.5% (inactive).

As to `O=C1c2cccc3c([N+](=O)[O-])ccc(c23)C(=O)N1CC1CCCO1` (stereo unspecified), the inhibition is 53% (active).

Turning to `CC(=O)N1c2ccccc2N(Cc2ccc([N+](=O)[O-])cc2)C(=O)C1(C)C`, the inhibition was -12.9% (inactive).

As for `C/C=C/c1ccc(OCC(O)CN2CCCCCCC2)c(OC)c1` (stereo unspecified), the inhibition was -39% (inactive).

Take `COc1cc2c(cc1OC)CN(C(=O)c1ccc(S(=O)(=O)N3CCCCCC3)cc1)CC2`: the inhibition is -6.7% (inactive).

On to `C=CCn1c(SCC(=O)NCc2ccccc2)nnc1-c1cc(Br)ccc1O`, for which the inhibition was 55.6% (active).

Take `CCCC(=O)Nc1nc2ccc(NC(=O)c3c(F)c(F)c(OC)c(F)c3F)cc2s1`: the inhibition is 88.8% (active).

On to `O=C(CSc1ncn[nH]1)Nc1ccnc2ccccc12`, for which the inhibition is 4% (inactive).

For `O=c1[nH]n(-c2cccc(Cl)c2)c2ncccc12`, the inhibition is -4.8% (inactive).

`CCN(CC)S(=O)(=O)c1ccc(N2CCCC2)c(NS(=O)(=O)c2cccs2)c1`: the inhibition was 7.7% (inactive).

`CCn1c(CNC(=O)c2ccc(OC)c(OC)c2)nnc1SCC(=O)Nc1ccccc1`: the inhibition is 45.9% (active).

On to `CC(=O)Nc1ccc(S(=O)(=O)N2CCN(C(=O)c3ccccc3F)CC2)cc1`, for which the inhibition is 94.3% (active).

For `COC(=O)/C=C\C(=O)Nc1cccc([N+](=O)[O-])c1`, the inhibition is 65% (active).

Regarding `COc1ccc(N2C(=O)CC(SC(C)C)C2=O)cc1` (stereo unspecified), the inhibition was -20.2% (inactive).

In the case of `Cc1ccc(OCC(=O)N/N=C\c2ccco2)c(C)c1`, the inhibition is -0.4% (inactive).

`CC(=O)N1CCN(S(=O)(=O)c2cccc(C(=O)NC3CCC(C)CC3)c2)CC1` (stereo unspecified): the inhibition is 2.6% (inactive).

For `COc1cc2c(cc1OC)CN(C(=O)c1cc(=O)c3ccccc3o1)CC2`, the inhibition is 13.7% (inactive).

Regarding `O=C(NNc1ccccn1)c1ccc(Cl)nc1`, the inhibition was 9.8% (inactive).

For the compound `CCOc1ccc(-n2c(O)c(/C=N/Nc3nnc(C)c(=O)[nH]3)c3ccccc3c2=O)cc1`, the inhibition is -5.3% (inactive).

In the case of `CC1(C)CC(=O)c2cnc3nc4ccccc4n3c2C1`, the inhibition was -8.9% (inactive).

With `O=[N+]([O-])c1cccc(/C([O-])=C(/C(=S)Nc2ccccc2F)[n+]2ccccc2)c1`, the inhibition is -11.7% (inactive).

Consider `O=C(Nc1ccccc1)c1ccc2c(c1)OCO2`, for which the inhibition was 58.8% (active).

Consider `C/C(=N\NC(=O)c1ccc(CSc2nc(C)cc(C)n2)cc1)C1CCCCC1`, for which the inhibition is -23.6% (inactive).

As for `Cc1cc(C)c2c3c(sc2n1)C(c1ccccc1)C(C#N)=C(N)O3` (stereo unspecified), the inhibition is 7.5% (inactive).

Take `O=C(CCN1C(=O)c2ccccc2C1=O)NNC(=O)c1ccc(Cl)cc1Cl`: the inhibition was -9.9% (inactive).

In the case of `Cc1ccc(NC(=O)c2ccc(Oc3ncccn3)cc2)cc1`, the inhibition was -39.8% (inactive).

For `O=C(CNC(c1ccccc1)c1ccccc1)Nc1ccc(F)cc1`, the inhibition is -7.4% (inactive).

On to `Cc1ccccc1NC(=S)Nc1cccc([N+](=O)[O-])c1`, for which the inhibition was 10.9% (inactive).

With `CN(Cc1ccc2nsnc2c1)Cc1nc(Cc2cccc(F)c2)no1`, the inhibition was -3.3% (inactive).

Regarding `CCOc1c(Cl)cc(/C=N/O)cc1OC`, the inhibition was -23.6% (inactive).

Take `CC1(C)CC(=O)C(N=Nc2ccc(S(=O)(=O)N3CCCCCC3)cc2)=C(O)C1`: the inhibition was 9.4% (inactive).

Consider `CCCN=C1NC(=O)C(CC(=O)NCCc2ccc(OC)c(OC)c2)S1` (stereo unspecified), for which the inhibition was 74.7% (active).

In the case of `O=c1cc(-c2ccccc2)[nH]c2cc(F)ccc12`, the inhibition is 89.6% (active).

On to `C=CCn1c(SCC(=O)Nc2nc3ccccc3s2)nnc1-c1ccccc1O`, for which the inhibition is 0.7% (inactive).

With `Cc1ccc(OCC(=O)N/N=C/c2ccncc2)cc1`, the inhibition is 0.8% (inactive).

Regarding `Cc1ccc(CC2S/C(=C(/C#N)C(=O)N3CCOCC3)N(c3ccccc3)C2=O)cc1` (stereo unspecified), the inhibition is -2.7% (inactive).

As to `O=C(NCc1ccccc1)C1=C[C@@H](c2ccc(C(F)(F)F)cc2)C[C@@H](OCc2ccc(CO)cc2)O1`, the inhibition is -9.6% (inactive).

Turning to `C/C(=N\NC(=O)c1cccnc1)c1ccc(-n2ccnc2)cc1`, the inhibition is -7.3% (inactive).

Turning to `CCOC(=O)c1c(C)[nH]c(=S)c(C#N)c1-c1ccccc1`, the inhibition was 17.1% (inactive).

With `COCCN(C(=S)Nc1ccccc1OC)C1CCN(C(C)C)CC1`, the inhibition was -3.7% (inactive).

On to `CCOc1ccc(N2CC(C(=O)NCCN3C(=O)S/C(=C\c4cccnc4)C3=O)CC2=O)cc1` (stereo unspecified), for which the inhibition was -6% (inactive).

With `CSc1nc(N(C)NC(=O)c2cccc(C)c2)c2ccccc2n1`, the inhibition is 96.7% (active).

With `COc1ccccc1OCCOc1ccc(/C=N/n2cnnc2)cc1`, the inhibition is 8.5% (inactive).

Consider `CCOc1ccc(C2C(C(=O)NC)=C(C)Nc3nc4ccccc4n32)cc1OC` (stereo unspecified), for which the inhibition was 11.5% (inactive).

For `CCOc1cccc(-c2nnc3sc(COc4ccc(OC)cc4)nn23)c1`, the inhibition is -2.3% (inactive).

In the case of `CC1=NN(C(=O)CCc2ccccc2O)C(O)(C(F)(F)F)C1` (stereo unspecified), the inhibition is 8.6% (inactive).

In the case of `CN(NC(=O)c1ccccc1F)c1nc(C(F)(F)F)nc2ccccc12`, the inhibition was 91% (active).

Consider `COC(=O)CSc1nc(C2CC2)nc2ccccc12`, for which the inhibition was -12.5% (inactive).

On to `Cc1ccc(-c2nn(-c3ccccc3)cc2/C=N/NC(=O)c2ccc3c(c2)OCO3)cc1`, for which the inhibition was 4.8% (inactive).

Consider `Cc1cc(N2CCOCC2)nc2ccc(NC(=S)N3CCN(Cc4ccccc4)CC3)cc12`, for which the inhibition is -3.7% (inactive).

Turning to `Cc1c(/C=N\NC(=O)c2cc3ccccc3o2)c2ccccc2n1C`, the inhibition is 78% (active).

Regarding `Cc1ccc(CCC(=O)Nc2ncc(Cc3cc(Cl)ccc3Cl)s2)o1`, the inhibition was 94.1% (active).

As to `CC(=O)Nc1cccc([N+](=O)[O-])c1`, the inhibition was -68.1% (inactive).

Take `O=c1c2cc3c(=O)n(CC4CCCO4)c(=O)c3cc2c(=O)n1CC1CCCO1` (stereo unspecified): the inhibition is -21.8% (inactive).

As to `COc1cc(OC)cc(C(=O)N[C@H](C(=O)Nc2nc3ccccc3[nH]2)C(C)C)c1`, the inhibition is 94.9% (active).

Take `Cc1ccc(C(=O)NC(C)c2ccccc2)cc1Br` (stereo unspecified): the inhibition is 25.6% (inactive).

On to `O=C(N/N=C/c1ccc2c(c1)OCO2)c1ccc(Cn2cc([N+](=O)[O-])cn2)o1`, for which the inhibition is -17.9% (inactive).

Regarding `Cc1ccnc(NS(=O)(=O)c2ccc(NC(=O)c3ccc(S(=O)(=O)N4CCOCC4)cc3)cc2)n1`, the inhibition was 5.8% (inactive).

`CCOC(=O)c1cnc(-n2nc(C)cc2C)nc1-n1nc(C)cc1C`: the inhibition is 6% (inactive).

For the compound `COc1ccc(O)c(C(=O)c2cnc3c(c2)c(-c2ccc(F)cc2)c(C#N)c(=O)n3C)c1`, the inhibition was -3.8% (inactive).

Turning to `Cc1nnc(-c2ccc(Oc3ccc(C)c(C)c3)c([N+](=O)[O-])c2)o1`, the inhibition is 11.5% (inactive).
